The values that follow come from PubChem BioAssay (NCI).

Structures are written as SMILES. About 79,000 compounds went through this panel and 15% of them were active in at least one assay; those are over-represented in the sample as a whole. Values without a mark were called inactive. Calls of active or inactive are those of the source. No stated cut-off is given here; in the data, active means growth inhibition above about 70%; inactive means the rest.

Experiment [1] in a line: NCI Yeast Anticancer Drug Screen. Data for the rad50 strain (AID 155).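 Further: 0% = growth of vehicle-only cultures of the same strain.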 The following applies: S. cerevisiae rad50 strain growth inhibition, active compounds read high. In outline:
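A DNA repair-deficient yeast mutant serves as the test organism; compound-induced growth inhibition is calculated against vehicle-treated cells.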

Experiment [2] in a line: NCI Yeast Anticancer Drug Screen. Data for the mec2-1 strain (AID 157). The note with it: S. cerevisiae mec2-1 strain, active compounds read high. In outline: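 mec2-1 yeast strain, carrying an alteration in DNA damage repair or cell cycle control, was exposed to compounds; growth inhibition was measured relative to vehicle-treated controls.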
A short description of experiment [3]: NCI Yeast Anticancer Drug Screen. Data for the sgs1 mgt1 strain (AID 161).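 Further: 0% = growth of cultures given vehicle only.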 The following applies: S. cerevisiae sgs1 mgt1 strain, active compounds read high. In outline: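 This yeast growth screen uses a strain with defined DNA-repair lesions; compound-treated growth is compared with vehicle-treated growth.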
A short description of experiment [4]: NCI Yeast Anticancer Drug Screen. Data for the cln2 rad14 strain (AID 165).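 Further: 0% = growth equal to vehicle treated cultures.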 The following applies: S. cerevisiae cln2 rad14 strain, active compounds read high. An outline of the steps: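 Yeast carrying cln2 and rad14 alterations (cell cycle control and DNA damage repair) were exposed to compounds. Growth inhibition was measured against vehicle-treated controls.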

The nature of experiment [5]: NCI Yeast Anticancer Drug Screen. Data for the bub3 strain (AID 167). The note with it: S. cerevisiae bub3 mutant strain, active compounds read high. An outline of the steps:
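Inhibition values come from growth of compound-treated mutant yeast normalised to vehicle-treated controls.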

The nature of experiment [6]: NCI Yeast Anticancer Drug Screen. Data for the mlh1 rad18 strain (AID 175). The following applies: S. cerevisiae mlh1 rad18 strain growth inhibition, active compounds read high. In outline: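 Growth inhibition of the yeast strain was measured after compound exposure and expressed relative to vehicle-treated controls. The strain carries defined defects in DNA damage repair.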

[7] abbreviates: at 5.0 µM (retest, dose inferred, filed as 0.5).
[8] abbreviates: at 50.0 µM (retest, dose inferred, filed as 5.0).

With `O=C1C(=O)c2ccc(Br)cc2C(O)=C1C(c1ccccc1)c1ccccc1`, the growth inhibition in experiment [1] (setting [7]) is 29%; in experiment [1] (setting [8]), 60%; in experiment [1] (at 50.0 µM), 25.6%; in experiment [2] (setting [7]) it was 28%; in experiment [2] (setting [8]), 70% (active); in experiment [2] (at 50.0 µM) it was 30.5%. Besides, the growth inhibition in experiment [3] (setting [7]) is 4%; in experiment [3] (setting [8]), 74% (active); in experiment [3] (at 50.0 µM) it was 7.4%; in experiment [4] (setting [7]), 24%; in experiment [4] (setting [8]), 63%; in experiment [4] (at 50.0 µM), 14.2%. Moreover, the growth inhibition in experiment [5] (setting [7]) was 36%; in experiment [5] (setting [8]) it was 70% (active); in experiment [5] (at 50.0 µM), 21.2%; in experiment [6] (setting [7]), 28%; in experiment [6] (setting [8]), 69%; in experiment [6] (at 50.0 µM) it was 32.5%.

For the compound `NC(=O)c1ncn(C2OC(CO)C(O)C2O)c1O` (stereo not given), the growth inhibition in experiment [1] (setting [7]) is 20%; in experiment [1] (setting [8]) it was 6%; in experiment [1] (at 50.0 µM), -7.65%; in experiment [2] (setting [7]) it was -9%; in experiment [2] (setting [8]), -10%; in experiment [2] (at 50.0 µM), -11.4%. The growth inhibition is -3% in experiment [3] (setting [7]); 7% in experiment [3] (setting [8]); 11.3% in experiment [3] (at 50.0 µM); 13% in experiment [4] (setting [7]); 10% in experiment [4] (setting [8]); 4% in experiment [4] (at 50.0 µM). Also, the growth inhibition in experiment [5] (setting [7]) is 1%; in experiment [5] (setting [8]) it was 32%; in experiment [5] (at 50.0 µM), -7.85%; in experiment [6] (setting [7]), 2%; in experiment [6] (setting [8]) it was -4%; in experiment [6] (at 50.0 µM) it was -47.8%.

With `O=c1[nH]c2ccccc2c2cccc(F)c12`, the growth inhibition in experiment [1] (setting [7]) was 12%; in experiment [1] (setting [8]), 89% (active); in experiment [1] (at 50.0 µM) it was 94.2% (active); in experiment [2] (setting [7]), 10%; in experiment [2] (setting [8]), 76% (active); in experiment [2] (at 50.0 µM), 71.3% (active). Also, the growth inhibition is 13% in experiment [3] (setting [7]); 88% (active) in experiment [3] (setting [8]); 94.8% (active) in experiment [3] (at 50.0 µM); 4% in experiment [4] (setting [7]); 68% in experiment [4] (setting [8]); 69.5% in experiment [4] (at 50.0 µM). The growth inhibition was -8% in experiment [5] (setting [7]); 78% (active) in experiment [5] (setting [8]); 91.8% (active) in experiment [5] (at 50.0 µM); 7% in experiment [6] (setting [7]); 81% (active) in experiment [6] (setting [8]); 86.7% (active) in experiment [6] (at 50.0 µM).

Take `CC(C)(C)c1cc(C(=O)[O-])c([OH2+])c(C(C)(C)C)c1.CC(C)(C)c1cc(C(=O)[O-])c([OH2+])c(C(C)(C)C)c1.[Mn+2]`: the growth inhibition in experiment [1] (setting [7]) was 22%; in experiment [1] (setting [8]), 59%; in experiment [1] (at 50.0 µM), 99% (active); in experiment [2] (setting [7]) it was 27%; in experiment [2] (setting [8]), 60%; in experiment [2] (at 50.0 µM), 98.8% (active). Besides, the growth inhibition in experiment [3] (setting [7]) was 21%; in experiment [3] (setting [8]) it was 42%; in experiment [3] (at 50.0 µM), 98.5% (active); in experiment [4] (setting [7]) it was 42%; in experiment [4] (setting [8]), 78% (active); in experiment [4] (at 50.0 µM), 97% (active). For the same compound, the growth inhibition in experiment [5] (setting [7]) is 21%; in experiment [5] (setting [8]), 49%; in experiment [5] (at 50.0 µM), 97% (active); in experiment [6] (setting [7]), 28%; in experiment [6] (setting [8]) it was 71% (active); in experiment [6] (at 50.0 µM) it was 98.2% (active).

Consider `C1=NC2c3ccccc3Cc3cccc1c32` (stereo not given), for which the growth inhibition in experiment [1] (setting [7]) was -20%; in experiment [1] (setting [8]), 94% (active); in experiment [1] (at 50.0 µM), 95.4% (active); in experiment [2] (setting [7]), -3%; in experiment [2] (setting [8]) it was 97% (active); in experiment [2] (at 50.0 µM), 95.8% (active). Moreover, the growth inhibition in experiment [3] (setting [7]) was 7%; in experiment [3] (setting [8]) it was 97% (active); in experiment [3] (at 50.0 µM) it was 95.3% (active); in experiment [4] (setting [7]) it was -28%; in experiment [4] (setting [8]), 96% (active); in experiment [4] (at 50.0 µM), 93.6% (active). Also, the growth inhibition was 2% in experiment [5] (setting [7]); 97% (active) in experiment [5] (setting [8]); 93.3% (active) in experiment [5] (at 50.0 µM); -13% in experiment [6] (setting [7]); 97% (active) in experiment [6] (setting [8]); 94.3% (active) in experiment [6] (at 50.0 µM).

Turning to `CC(=O)OC1CC2Cc3ccccc3C3(O)COC213` (stereo not given), the growth inhibition in experiment [1] (setting [7]) was -1%; in experiment [1] (setting [8]), 48%; in experiment [1] (at 50.0 µM), 49.2%; in experiment [2] (setting [7]) it was 6%; in experiment [2] (setting [8]), 75% (active); in experiment [2] (at 50.0 µM), 45.4%. Besides, the growth inhibition in experiment [3] (setting [7]) is 6%; in experiment [3] (setting [8]), 76% (active); in experiment [3] (at 50.0 µM), 76.7% (active); in experiment [4] (setting [7]) it was 3%; in experiment [4] (setting [8]) it was 17%; in experiment [4] (at 50.0 µM) it was 14.1%. Also, the growth inhibition in experiment [5] (setting [7]) is -7%; in experiment [5] (setting [8]), 59%; in experiment [5] (at 50.0 µM) it was 59%; in experiment [6] (setting [7]), -2%; in experiment [6] (setting [8]), 83% (active); in experiment [6] (at 50.0 µM) it was 31.1%.

As to `Cc1ccc2c(n1)C(=O)C=CC2=O`, the growth inhibition was 25% in experiment [1] (setting [7]); 94% (active) in experiment [1] (setting [8]); 80.1% (active) in experiment [1] (at 50.0 µM); 5% in experiment [2] (setting [7]); 94% (active) in experiment [2] (setting [8]); 89.5% (active) in experiment [2] (at 50.0 µM). In addition, the growth inhibition in experiment [3] (setting [7]) is 22%; in experiment [3] (setting [8]), 90% (active); in experiment [3] (at 50.0 µM), 80.8% (active); in experiment [4] (setting [7]), 22%; in experiment [4] (setting [8]) it was 77% (active); in experiment [4] (at 50.0 µM), 22.9%. Moreover, the growth inhibition was 20% in experiment [5] (setting [7]); 97% (active) in experiment [5] (setting [8]); 80.8% (active) in experiment [5] (at 50.0 µM); 17% in experiment [6] (setting [7]); 93% (active) in experiment [6] (setting [8]); 36.2% in experiment [6] (at 50.0 µM).

With `CCOC(=O)C(C)(C)Oc1ccc2c(=O)cc(-c3ccccc3)oc2c1`, the growth inhibition was -8% in experiment [1] (setting [7]); 95% (active) in experiment [1] (setting [8]); 85.5% (active) in experiment [1] (at 50.0 µM); -28% in experiment [2] (setting [7]); 96% (active) in experiment [2] (setting [8]); 93% (active) in experiment [2] (at 50.0 µM). Besides, the growth inhibition was -43% in experiment [3] (setting [7]); 95% (active) in experiment [3] (setting [8]); 93.4% (active) in experiment [3] (at 50.0 µM); 6% in experiment [4] (setting [7]); 96% (active) in experiment [4] (setting [8]); 92.5% (active) in experiment [4] (at 50.0 µM). The growth inhibition in experiment [5] (setting [7]) is -17%; in experiment [5] (setting [8]), 97% (active); in experiment [5] (at 50.0 µM), 92.5% (active); in experiment [6] (setting [7]), -56%; in experiment [6] (setting [8]), 94% (active); in experiment [6] (at 50.0 µM), 89.9% (active).

Regarding `Cc1ccc(N=C(N)Nc2ccc(C)cn2)nc1`, the growth inhibition in experiment [1] (setting [7]) is 6%; in experiment [1] (setting [8]), 78% (active); in experiment [1] (at 50.0 µM) it was 84.5% (active); in experiment [2] (setting [7]), 2%; in experiment [2] (setting [8]) it was 68%; in experiment [2] (at 50.0 µM), 77.9% (active). The growth inhibition in experiment [3] (setting [7]) was 4%; in experiment [3] (setting [8]) it was 69%; in experiment [3] (at 50.0 µM), 44.6%; in experiment [4] (setting [7]), 19%; in experiment [4] (setting [8]), 74% (active); in experiment [4] (at 50.0 µM) it was 40%. Also, the growth inhibition in experiment [5] (setting [7]) was -5%; in experiment [5] (setting [8]), 70% (active); in experiment [5] (at 50.0 µM), 79.3% (active); in experiment [6] (setting [7]), 5%; in experiment [6] (setting [8]), 72% (active); in experiment [6] (at 50.0 µM), 41.5%.

`Clc1ccccc1/C=C/c1ccnc2ccccc12`: the growth inhibition in experiment [1] (setting [7]) is 1%; in experiment [1] (setting [8]), 99% (active); in experiment [1] (at 50.0 µM), 97.7% (active); in experiment [2] (setting [7]), 17%; in experiment [2] (setting [8]), 99% (active); in experiment [2] (at 50.0 µM), 97.8% (active). Further, the growth inhibition is 14% in experiment [3] (setting [7]); 99% (active) in experiment [3] (setting [8]); 97.9% (active) in experiment [3] (at 50.0 µM); -19% in experiment [4] (setting [7]); 98% (active) in experiment [4] (setting [8]); 96.8% (active) in experiment [4] (at 50.0 µM). Also, the growth inhibition was -3% in experiment [5] (setting [7]); 99% (active) in experiment [5] (setting [8]); 97.9% (active) in experiment [5] (at 50.0 µM); -5% in experiment [6] (setting [7]); 99% (active) in experiment [6] (setting [8]); 98.2% (active) in experiment [6] (at 50.0 µM).
